Results: PubChem BioAssay (Tox21)
Records with an inconclusive call do not appear. Entries that show only a call come without a potency. Unmarked numbers belong to inactive results. Activity calls are given as the source filed them. Unless noted, calls follow the shape of the dose curve; as a rule, active = well fitted curve in the direction sought with a large enough effect in the repeat runs; inconclusive = weak or mixed curves; inactive = no such curve, though single readings can be large; an effect the other way counts as inactive or inconclusive.

How the values were obtained:
[1] = qHTS assay to identify small molecule antagonists of the estrogen related receptor (ERR) signaling pathway from Tox21 library - cell viability counter screen (AID 1224834); also: nearly all actives have a fitted effect of over 30% in size
Method in brief: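 In this quantitative HTS format, ERR cells receive compounds in DMSO and are incubated for 17.5 h at 37 C. Live-cell protease activity is then detected with CellTiter-Fluor.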

[2] = molecular target: Luciferin 4-monooxygenase (Photinus pyralis) (UniProt P08659); experiment: qHTS assay to identify small molecule inhibitors of firefly luciferase (AID 1224835); also: nearly all actives have a fitted effect of over 25% in size
Method in brief: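 Quantitative HTS format; KM concentrations of both substrates. Purified P. pyralis FLuc activity quantified from luminescence images.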

[3] = qHTS assay to identify small molecule agonists of the constitutive androstane receptor (CAR) signaling pathway - cell viability counter screen (AID 1224836); also: nearly all actives have a fitted effect of over 45% in size
Method in brief: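 23 h treatment, 37 C, 5% CO2. Cell line: HepG2 stably expressing hCAR with a CYP2B6-2.2kb construct. Co-treatment: PK11195, 0.75 uM final. Read-out: CellTiter-Fluor fluorescence intensity.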

[4] = qHTS assay to identify small molecule antagonists of the constitutive androstane receptor (CAR) signaling pathway - cell viability counter screen (AID 1224837); also: nearly all actives have a fitted effect of over 45% in size
Method in brief: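 In quantitative HTS format, compounds at 15 concentrations were applied to HepG2 cells double-transfected with hCAR and CYP2B6-2.2kb under 50 nM CITCO stimulation; live-cell protease activity was read after 23 hr via CellTiter-Fluor.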

[5] = molecular target: Thyrotropin receptor (Homo sapiens) (UniProt P16473); experiment: qHTS assay to identify small molecule agonists of the thyroid stimulating hormone receptor (TSHR) signaling pathway (AID 1224843; calls by dose curve; also: nearly all actives have a fitted effect of over 45% in size)
Method in brief: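 Using 15 concentrations per compound in triplicate, cAMP production was monitored in TSHR-HEK293 cells after 30 min compound incubation at RT; HTRF reagents followed, with fluorescence intensity recorded after 1 h.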

[6] = qHTS assay to identify small molecule antagonists of the estrogen related receptor signaling pathway with the pleiotropic PPARgamma coactivator (PGC) from Tox21 10K library - cell viability counter screen (AID 1224840; active = well fitted cell-killing curve with a large enough effect in the repeat runs, not every such curve was filed as active; also: nearly all actives have a fitted effect of over 40% in size)
Method in brief: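 Viability counter screen, PGC/ERR cells: 17.5 h compound exposure at 37 C, CellTiter-Fluor fluorescence endpoint.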

[7] = qHTS assay to identify small molecule antagonists of the estrogen related receptor signaling pathway with the pleiotropic PPARgamma coactivator (PGC) from Tox21 10K library (AID 1224841; call rule not given here; also: actives are mostly falling curves and most rising ones were filed inactive; nearly all actives have a fitted effect of over 50% in size)
Method in brief: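 In the PGC/ERR line, DMSO solutions of test chemicals are pin-delivered to 2,000 cells/well six hours after dispensing. Following eighteen hours' incubation, One-Glo reagent is added and luminescence recorded.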

[8] = qHTS assay to identify small molecule agonists of the estrogen related receptor signaling pathway with the pleiotropic PPARgamma coactivator (PGC) from Tox21 10K library (AID 1224842); also: nearly all actives have a fitted effect of over 15% in size
Method in brief: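 PGC/ERR reporter cells (NTP line) were seeded 2,000 per well, rested 6 h at 37 C/5% CO2, then pin-dosed with compounds in DMSO for 18 h at 37 C; luciferase read by One-Glo luminescence after 30 min at room temperature.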

[9] = molecular target: Nuclear receptor subfamily 1 group I member 3 (Homo sapiens) (UniProt Q14994); experiment: qHTS assay to identify small molecule antagonists of the constitutive androstane receptor (CAR) signaling pathway (AID 1224838); also: nearly all actives have a fitted effect of over 40% in size
Method in brief: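 CITCO-stimulated (50 nM final) HepG2 cells stably transfected with hCAR and CYP2B6-2.2kb luciferase were exposed to compounds at 15 concentrations for 24 h at 37 C/5% CO2. A luciferase reagent was added and luminescence recorded after 30 min.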

[10] = molecular target: Nuclear receptor subfamily 1 group I member 3 (Homo sapiens) (UniProt Q14994); experiment: qHTS assay to identify small molecule agonists of the constitutive androstane receptor (CAR) signaling pathway (AID 1224839); also: nearly all actives have a fitted effect of over 15% in size
Method in brief: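 Compounds tested at 15 concentrations on HepG2 cells stably harbouring hCAR and CYP2B6-2.2kb reporter constructs, co-treated with PK11195 (0.75 uM final), 24 h at 37 C; luminescent reporter signal quantified.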
Potency is read from the fitted curve at half-maximal effect.

Chain of Thyrotropin receptor (Homo sapiens) (P16473 whole entry, looked up): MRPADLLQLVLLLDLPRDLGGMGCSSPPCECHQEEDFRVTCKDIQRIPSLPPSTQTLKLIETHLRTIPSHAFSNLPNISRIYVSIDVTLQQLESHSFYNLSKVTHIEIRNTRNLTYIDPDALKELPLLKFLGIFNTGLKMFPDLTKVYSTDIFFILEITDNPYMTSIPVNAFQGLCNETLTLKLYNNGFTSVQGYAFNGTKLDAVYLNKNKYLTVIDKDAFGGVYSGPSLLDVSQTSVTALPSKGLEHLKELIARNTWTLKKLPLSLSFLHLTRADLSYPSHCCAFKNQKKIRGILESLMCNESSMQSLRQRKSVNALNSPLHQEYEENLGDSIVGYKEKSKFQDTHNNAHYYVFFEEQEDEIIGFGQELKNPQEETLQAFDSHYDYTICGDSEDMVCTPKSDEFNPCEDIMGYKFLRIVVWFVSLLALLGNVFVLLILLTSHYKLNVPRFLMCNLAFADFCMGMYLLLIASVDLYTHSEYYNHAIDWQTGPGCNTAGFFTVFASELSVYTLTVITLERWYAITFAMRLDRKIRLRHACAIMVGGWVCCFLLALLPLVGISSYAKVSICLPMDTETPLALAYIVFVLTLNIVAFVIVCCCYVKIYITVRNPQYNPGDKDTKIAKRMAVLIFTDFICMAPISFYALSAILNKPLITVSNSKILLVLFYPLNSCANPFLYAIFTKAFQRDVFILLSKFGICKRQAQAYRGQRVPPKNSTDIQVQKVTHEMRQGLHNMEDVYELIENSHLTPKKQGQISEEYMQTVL
Chain of Nuclear receptor subfamily 1 group I member 3 (Homo sapiens) (Q14994 whole entry, looked up): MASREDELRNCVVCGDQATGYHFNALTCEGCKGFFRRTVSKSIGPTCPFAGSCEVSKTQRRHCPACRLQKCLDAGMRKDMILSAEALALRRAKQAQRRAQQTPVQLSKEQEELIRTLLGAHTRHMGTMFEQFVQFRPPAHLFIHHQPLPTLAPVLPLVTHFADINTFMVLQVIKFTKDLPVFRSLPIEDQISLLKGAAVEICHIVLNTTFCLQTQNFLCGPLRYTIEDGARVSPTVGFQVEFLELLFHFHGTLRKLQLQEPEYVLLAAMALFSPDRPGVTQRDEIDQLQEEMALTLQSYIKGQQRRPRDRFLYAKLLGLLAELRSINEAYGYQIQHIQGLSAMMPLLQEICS
Chain of Luciferin 4-monooxygenase (Photinus pyralis) (P08659 whole entry, looked up): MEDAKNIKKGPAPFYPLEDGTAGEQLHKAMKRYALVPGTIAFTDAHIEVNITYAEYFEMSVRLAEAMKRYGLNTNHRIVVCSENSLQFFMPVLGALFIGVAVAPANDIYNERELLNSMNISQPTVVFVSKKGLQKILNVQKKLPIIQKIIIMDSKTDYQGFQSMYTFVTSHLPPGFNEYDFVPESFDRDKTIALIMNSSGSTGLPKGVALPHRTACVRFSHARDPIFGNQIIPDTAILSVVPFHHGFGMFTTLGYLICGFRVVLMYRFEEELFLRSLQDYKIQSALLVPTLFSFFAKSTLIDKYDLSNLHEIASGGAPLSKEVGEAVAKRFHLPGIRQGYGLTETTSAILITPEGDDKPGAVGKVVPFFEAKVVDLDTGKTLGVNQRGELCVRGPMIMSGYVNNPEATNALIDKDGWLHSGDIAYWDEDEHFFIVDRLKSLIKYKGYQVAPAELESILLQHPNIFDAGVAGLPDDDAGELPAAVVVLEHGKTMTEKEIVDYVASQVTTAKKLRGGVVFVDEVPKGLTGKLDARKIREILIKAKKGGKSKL

Row | SMILES | Potency [1] | Potency [2] | Potency [3] | Potency [4] | Potency [5] | Potency [6] | Potency [7] | Potency [8] | Potency [9] | Potency [10]
1 | CCC(C)c1cc(C(C)(C)C)c(O)c(C(C)(C)C)c1 (centres undefined) | inactive | inactive | inactive | inactive | inactive |  |  |  |  | 
2 | CCCCCCCCO[C@@H]1O[C@H](CO)[C@@H](O)[C@H](O)[C@H]1O | inactive | inactive | inactive | inactive | inactive | inactive |  |  |  | 
3 | CCN(CC)CCNc1ccc(CNC=O)c2sc3ccc(OC)cc3c(=O)c12 | 7.7 µM (active) | inactive | 8.63 µM (active) | 8.63 µM (active) | inactive | 6.11 µM (active) | inactive |  |  | 
4 | O=S(=O)(Oc1ccc(Cl)cc1)c1ccccc1 | inactive |  | inactive | inactive | inactive | inactive | inactive | inactive |  | 
5 | O=S(c1cc(Cl)cc(Cl)c1O)c1cc(Cl)cc(Cl)c1O | inactive |  | inactive | inactive | inactive |  | inactive | inactive | inactive | inactive
6 | CC(=O)[O][Al][O]C(C)=O | inactive |  | inactive | inactive |  | inactive | inactive | inactive |  | 
7 | C=CC(=O)OCCOc1ccccc1 | inactive |  | inactive | inactive | inactive | inactive | inactive | 68.5 µM (active) |  | 
8 | CC(=O)c1ccc2c(c1)N(CCCN1CCC(CCO)CC1)c1ccccc1S2 | 23.7 µM (active) | inactive | inactive |  |  | inactive |  |  |  | inactive
9 | C#C[C@]1(O)CC[C@H]2[C@@H]3CCc4cc(OC5CCCC5)ccc4[C@H]3CC[C@@]21C | inactive | inactive | inactive |  |  | inactive |  |  |  | 
10 | Brc1c2ccccc2cc2ccccc12 | inactive |  | inactive | inactive | inactive | inactive |  |  | inactive | 55 µM (active)
11 | CC(C)O.CC(C)O.CCOC(=O)/C=C(\C)O.CCOC(=O)/C=C(\C)O.[Ti] | inactive |  | inactive | inactive | inactive | inactive |  |  |  | 
12 | CC(C)C[C@H]1C(=O)N2CCC[C@H]2[C@]2(O)O[C@](NC(=O)[C@@H]3C=C4c5cccc6[nH]c(Br)c(c56)C[C@H]4N(C)C3)(C(C)C)C(=O)N12 | 18.4 µM (active) | inactive |  |  | inactive |  | 16.4 µM (active) | inactive | inactive | 
13 | CCC(C)O (centres undefined) | inactive |  | inactive | inactive | inactive | inactive |  |  | inactive | inactive
14 | O=C(NCC1CN(c2ccc(N3CCOCC3=O)cc2)C(=O)O1)c1ccc(Cl)s1 (centres undefined) | inactive | inactive |  | inactive | inactive | inactive |  | inactive |  | 
15 | CCN(CC)c1ccc(C(=C2C=CC(=[N+](CC)CC)C=C2)c2cc(S(=O)(=O)O)ccc2S(=O)(=O)[O-])cc1 | 29.8 µM (active) | 12.3 µM (active) |  |  |  |  | 11.9 µM (active) | inactive | 11.9 µM (active) | inactive
16 | CCCCO | inactive |  | inactive | inactive | inactive | inactive |  |  |  | 
17 | O=C(Cl)c1cc(C(=O)Cl)cc(C(=O)Cl)c1 | inactive |  | inactive | inactive | inactive | inactive |  |  |  | 
18 | CCCCC(CC)COC(=O)COc1ccc(Cl)cc1Cl (centres undefined) | inactive |  | inactive | inactive | inactive | inactive |  |  |  | 
19 | S=C([S-])NCCNC(=S)[S-].[Mn+2] | inactive | 12.6 µM (active) |  |  | inactive |  |  |  |  | 
20 | CC(C)Cc1ccc(C(C)C(=O)OCc2ccccn2)cc1 (centres undefined) | inactive |  | inactive | inactive |  | inactive |  |  |  | 
21 | O=C(O)C(S)C(S)C(=O)O (centres undefined) | inactive |  | inactive | inactive | inactive |  |  |  | inactive | inactive
22 | Cc1cc(N)c2cc(NC(=O)Nc3ccc4nc(C)cc(N)c4c3)ccc2n1 | inactive |  | inactive | inactive |  | inactive |  |  | inactive | inactive
23 | COc1cc(Cl)ccc1Oc1ccc(Cl)cc1Cl | inactive |  | inactive | inactive | inactive |  | inactive |  | inactive | 29.8 µM (active)
24 | CCCCCCOC(=O)NC(=N)c1ccc(NCc2nc3cc(C(=O)N(CCC(=O)OCC)c4ccccn4)ccc3n2C)cc1 | 29.8 µM (active) |  | inactive | inactive | inactive | 29.8 µM (active) | 16.8 µM (active) | inactive | inactive | inactive
25 | Cc1oc(-c2ccccc2)nc1CCOc1cccc2c1ccn2CCC(=O)O | 30.6 µM (active) |  | inactive |  | inactive | inactive |  |  | inactive | inactive
26 | OC(CN1CCC(Cc2ccc(F)cc2)CC1)c1ccc(Cl)cc1 (centres undefined) | inactive | inactive |  |  |  |  |  |  | 23.7 µM (active) | inactive
27 | Nc1ncn([C@H]2C[C@H](O)[C@@H](CO)O2)c(=O)n1 | inactive |  | inactive | inactive |  |  |  |  | inactive | inactive
28 | O=[N+]([O-])c1cccc(S(=O)(=O)O)c1 | 43.9 µM (active) | inactive |  |  |  |  | 55.3 µM (active) | inactive |  | inactive
29 | O[C@@H](COc1cccc2ncccc12)CN1CCN(C2c3ccccc3[C@@H]3[C@H](c4ccccc42)C3(F)F)CC1 (some centres undefined) | 9.44 µM (active) | inactive |  |  | 11.9 µM (active) |  |  |  |  | inactive
30 | CCCCCCc1ccc(-c2ccc(C#N)cc2)cc1 | inactive |  | inactive | inactive | inactive | inactive | inactive | inactive | inactive | 
